According to PubChem BioAssay (Tox21):
Where “and” joins values, the source holds several entries; their conditions need not be identical. Identical values can stand only once. Inconclusive results are not listed. Some compounds were tested as several samples or in several runs, with calls that do not always agree. Calls of active or inactive are those of the source. Unless noted, calls come from the whole dose curve; as a rule, active = well fitted curve in the direction sought with a large enough effect in the repeat runs; inconclusive = weak or mixed curves; inactive = no such curve, though single readings can be large; an effect the other way counts as inactive or inconclusive.

What was measured:
[1] = A CellTox Green Cytotoxicity Assay to monitor cytotoxicity in HepG2 cells - 0 hour (AID 1224882); note: nearly all actives have a fitted effect of over 35% in size
Method in brief: (§1)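 Read-out is fluorescence of a cyanine dye excluded from live cells that stains DNA of dead HepG2 cells, with signal proportional to cytotoxicity. Plates were read at 0, 8, 16, 24, 32 and 40 h after compound addition.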

[2] = A CellTox Green Cytotoxicity Assay to monitor cytotoxicity in HepG2 cells - 32 hour (AID 1224883); note: nearly all actives have a fitted effect of over 50% in size; note: potency is the fitted concentration of half-maximal effect
Method in brief: as §1

[3] = A CellTox Green Cytotoxicity Assay to monitor cytotoxicity in HEK293 cells - 8 hour (AID 1224884); note: nearly all actives have a fitted effect of over 35% in size; note: potency is the fitted concentration of half-maximal effect
Method in brief: (§2)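 Nonlytic real-time cytotoxicity: HEK293 + CellTox Green reagent plated, 5 h preincubation, pintool compound addition (23 nL in DMSO), 37 C for 40 h, fluorescence measured at successive time points.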

[4] = qHTS RealTime-Glo MT Cell Viability Assay in HepG2 cells - 16 hour (AID 1224885); note: nearly all actives have a fitted effect of over 50% in size; note: potency is the fitted concentration of half-maximal effect
Method in brief: (§3)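 Compound treatment began 5 h after plating HepG2 cells (600/well) with NanoLuc luciferase and prosubstrate. Plates stayed at 37 C for 40 h; luminescence was captured at six time points, 0 h through 40 h.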

[5] = qHTS RealTime-Glo MT Cell Viability Assay in HEK293 cells - 24 hour (AID 1224886); note: nearly all actives have a fitted effect of over 50% in size; note: potency is the fitted concentration of half-maximal effect
Method in brief: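 Quantitative high-throughput screen of the Tox21 10K library in HEK293: cells and RealTime-Glo reagents plated together, compound added at 5 h, luminescence monitored through 40 h at 37 C.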

[6] = qHTS RealTime-Glo MT Cell Viability Assay in HEK293 cells - 8 hour (AID 1224887); note: nearly all actives have a fitted effect of over 50% in size; note: potency is the fitted concentration of half-maximal effect
Method in brief: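 Cells were seeded together with NanoLuc luciferase and a prosubstrate that viable cells reduce to a luciferase substrate. After a 5 h incubation at 37 C/5% CO2, compounds were added and luminescence was measured repeatedly during 40 h of treatment.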

[7] = A CellTox Green Cytotoxicity Assay to monitor cytotoxicity in HEK293 cells - 16 hour (AID 1224888); note: nearly all actives have a fitted effect of over 35% in size; note: potency is the fitted concentration of half-maximal effect
Method in brief: as §2

[8] = qHTS RealTime-Glo MT Cell Viability Assay in HepG2 cells - 0 hour (AID 1224889); note: nearly all actives have a fitted effect of over 50% in size
Method in brief: as §3

[9] = A CellTox Green Cytotoxicity Assay to monitor cytotoxicity in HepG2 cells - 8 hour (AID 1224890); note: nearly all actives have a fitted effect of over 45% in size; note: potency is the fitted concentration of half-maximal effect
Method in brief: as §1

[10] = qHTS assay to identify small molecule antagonists of the estrogen receptor alpha (ER-alpha) signaling pathway using the BG1 cell line in the presence of 0.1 nM 17-beta-estradiol - cell viability counter screen (AID 1259241); note: nearly all actives have a fitted effect of over 40% in size; note: potency is the fitted concentration of half-maximal effect
Method in brief: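 VM7Luc4E2, 4,000 cells/well, phenol red-free medium + 10% charcoal-stripped FBS; 24 hr plating; cpd + 0.1 nM E2 final, 22 hr 37C/5% CO2; CellTiter-Fluor 30 min, fluorescence.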

[11] = qHTS assay to identify small molecule antagonists of the androgen receptor (AR) signaling pathway using the MDA cell line in the presence of 0.5 nM R1881 - cell viability counter screen (AID 1259242); note: nearly all actives have a fitted effect of over 45% in size; note: potency is the fitted concentration of half-maximal effect
Method in brief: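 Counter screen for cytotoxicity run in the same wells as the AR antagonist reporter screen: MDA-kb2 cells were treated 16 hr with test compounds and 0.5 nM R1881, then live-cell protease activity was measured by fluorescence.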

[12] = qHTS assay to identify small molecule HDAC inhibitors - cell viability counter screen (AID 1259365); note: nearly all actives have a fitted effect of over 50% in size; note: potency is the fitted concentration of half-maximal effect
Method in brief: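 Luminescence from CellTiter-Glo, developed 30min at room temperature, reports viability of wild-type HCT-116 cells treated 2hr with compounds at 37 C and 5% CO2 after overnight plating.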

[13] = qHTS assay to identify small molecule agonists of the sonic hedgehog signaling (Shh) pathway - cell viability counter screen (AID 1259366); note: nearly all actives have a fitted effect of over 50% in size; note: potency is the fitted concentration of half-maximal effect
Method in brief: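 Cytotoxicity counter screen run in the same wells as the Shh reporter assay. NIH/3T3 cells carrying a Gli1 response element–driven luciferase were treated with DMSO-dissolved compounds for 24hr, and live-cell protease activity was measured with CellTiter-Fluor.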

[14] = qHTS assay to identify small molecule antagonists of the sonic hedgehog signaling (Shh) pathway - cell viability counter screen (AID 1259367); note: nearly all actives have a fitted effect of over 55% in size; note: potency is the fitted concentration of half-maximal effect
Method in brief: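 NIH/3T3-derived Gli1-Luc reporter cells (2,000 per well) rested 4 hr at 37 C, then received DMSO compounds plus conditioned medium. After 23 hr of treatment, CellTiter-Fluor was added for 1 hr at 37C and fluorescence read.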

[15] = qHTS assay to identify small molecule agonists of the sonic hedgehog signaling (Shh) pathway (AID 1259368; calls by dose curve; note: nearly all actives have a fitted effect of over 15% in size; note: potency is the fitted concentration of half-maximal effect)
Method in brief: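 3T3Gli1-Luc (NIH/3T3 clone, stable Gli1-Luc); 4 hr pre-incubation, then cpd in DMSO 24 hr, 37 C/5% CO2; luciferase reagent 30 min RT; luminescence.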

[16] = qHTS assay to identify small molecule antagonists of the sonic hedgehog signaling (Shh) pathway (AID 1259369; calls by dose curve; note: nearly all actives have a fitted effect of over 45% in size; note: potency is the fitted concentration of half-maximal effect)
Method in brief: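 3T3Gli1-Luc, conditioned-medium-stimulated, 24hr cpd, 37C/5% CO2; Gli1-driven firefly Luc luminescence after 30min RT with luciferase reagent. Cells plated 4hr before cpd.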

[17] = target: Androgen receptor (Homo sapiens) (UniProt P10275); assay: qHTS assay to identify small molecule antagonists of the androgen receptor (AR) signaling pathway using the MDA cell line in the presence of 0.5 nM R1881 (AID 1259243); note: nearly all actives have a fitted effect of over 50% in size
Androgen receptor (Homo sapiens), sequence (P10275 whole entry, looked up): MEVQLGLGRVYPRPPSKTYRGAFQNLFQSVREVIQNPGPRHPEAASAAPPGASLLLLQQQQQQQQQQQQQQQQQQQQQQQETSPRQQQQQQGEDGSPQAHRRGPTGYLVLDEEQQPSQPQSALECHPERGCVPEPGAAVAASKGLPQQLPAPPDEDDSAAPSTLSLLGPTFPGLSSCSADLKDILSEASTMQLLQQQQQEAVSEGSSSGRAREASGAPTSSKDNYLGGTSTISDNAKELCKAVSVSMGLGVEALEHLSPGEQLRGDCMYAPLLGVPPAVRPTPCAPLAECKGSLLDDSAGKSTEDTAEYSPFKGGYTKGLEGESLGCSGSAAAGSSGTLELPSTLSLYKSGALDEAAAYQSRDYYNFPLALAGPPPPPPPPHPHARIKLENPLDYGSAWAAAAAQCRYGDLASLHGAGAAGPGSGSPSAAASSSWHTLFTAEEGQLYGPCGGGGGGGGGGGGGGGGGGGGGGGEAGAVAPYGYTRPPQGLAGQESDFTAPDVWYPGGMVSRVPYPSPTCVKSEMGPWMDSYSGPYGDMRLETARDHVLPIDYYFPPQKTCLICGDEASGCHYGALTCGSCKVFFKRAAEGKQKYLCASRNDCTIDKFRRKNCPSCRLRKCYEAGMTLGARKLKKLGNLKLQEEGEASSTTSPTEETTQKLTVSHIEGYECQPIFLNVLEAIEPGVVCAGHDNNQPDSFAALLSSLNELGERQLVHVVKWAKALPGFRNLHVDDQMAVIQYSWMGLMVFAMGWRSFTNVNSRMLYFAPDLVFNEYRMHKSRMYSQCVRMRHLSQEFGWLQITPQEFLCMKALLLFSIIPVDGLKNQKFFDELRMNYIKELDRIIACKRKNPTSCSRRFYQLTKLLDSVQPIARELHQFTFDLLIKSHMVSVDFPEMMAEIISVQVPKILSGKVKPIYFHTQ
Method in brief: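 Luciferase luminescence is the read-out: compounds are tested for suppressing 0.5 nM R1881-driven MMTV reporter activity in MDA-kb2 cells after 16 hr at 37C.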

[18] = target: Estrogen receptor (Homo sapiens) (UniProt P03372); assay: qHTS assay to identify small molecule antagonists of the estrogen receptor alpha (ER-alpha) signaling pathway using the BG1 cell line in the presence of 0.1 nM 17-beta-estradiol (AID 1259244); note: nearly all actives have a fitted effect of over 50% in size; note: potency is the fitted concentration of half-maximal effect
Estrogen receptor (Homo sapiens), sequence (P03372 whole entry, looked up): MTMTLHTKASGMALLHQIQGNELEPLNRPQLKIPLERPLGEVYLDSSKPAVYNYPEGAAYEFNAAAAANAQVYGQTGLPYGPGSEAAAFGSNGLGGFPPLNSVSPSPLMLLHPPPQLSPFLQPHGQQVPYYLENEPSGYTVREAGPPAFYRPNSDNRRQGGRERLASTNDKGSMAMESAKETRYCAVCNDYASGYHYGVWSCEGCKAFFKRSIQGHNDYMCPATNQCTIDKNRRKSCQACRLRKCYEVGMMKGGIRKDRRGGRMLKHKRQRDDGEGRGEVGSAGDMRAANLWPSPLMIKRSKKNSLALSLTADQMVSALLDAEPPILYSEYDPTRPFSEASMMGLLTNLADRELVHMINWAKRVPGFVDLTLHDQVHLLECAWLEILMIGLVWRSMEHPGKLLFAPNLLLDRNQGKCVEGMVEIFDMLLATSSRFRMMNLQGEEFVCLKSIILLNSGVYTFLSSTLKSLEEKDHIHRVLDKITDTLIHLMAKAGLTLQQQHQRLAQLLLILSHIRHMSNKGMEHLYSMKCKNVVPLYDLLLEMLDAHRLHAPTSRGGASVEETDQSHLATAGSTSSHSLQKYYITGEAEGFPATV
Method in brief: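 Cells: VM7Luc4E2, endogenous ER-alpha, 4x ERE-luc stable. Pre-culture 5 d, phenol red-free, charcoal-stripped FBS. Plated 24 h, compound + E2 0.1 nM final, 22 h 37C/5% CO2. Readout ONE-Glo luminescence.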

[19] = qHTS assay to identify small molecule phospholipidosis (PLD) inducers (AID 1259344; active = well fitted curve in the direction sought with a large enough effect; an effect the other way counts as inactive or inconclusive)
Method in brief: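 HepG2 cells on collagen I, attached 4 h at 37 C, were co-treated with compound and LipidTOX Red dye for 24 h at 37 C, then fixed with paraformaldehyde plus Hoechst 33342 and imaged by high-content microscopy for phospholipid accumulation.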

[20] = qHTS assay to identify small molecule HDAC inhibitors (AID 1259364); note: nearly all actives have a fitted effect of over 45% in size; note: potency is the fitted concentration of half-maximal effect
Method in brief: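 Luminescence from a cell-permeant luminogenic class I/II HDAC substrate reports endogenous deacetylase activity in intact HCT-116 cells treated with compounds for 2 h.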

Measured: Potency

Brc1ccc(Br)cc1
inactive: [1] | [2] | [3] | [4] | [5] | [6] | [7] | [8] | [9] | [10] | [11] | [12] | [13] | [14] | [15]
inactive and 54.5 µM (active): [16]

O=C(O)c1nn(Cc2ccc(Cl)cc2Cl)c2ccccc12
inactive: [1] | [3] | [4] | [5] | [6] | [7] | [8] | [10] | [11] | [17] | [18] | [19] | [20] | [12] | [13] | [14] | [15] | [16]
inactive and 95.2 nM (active): [2]

CN(C)c1nc(=O)n(C2CCCCC2)c(=O)n1C
inactive: [1] | [2] | [3] | [4] | [6] | [7] | [8] | [9] | [10] | [11] | [18] | [20] | [12] | [13] | [14] | [15] | [16]

O=P(OCCCl)(OCCCl)OCCCl
inactive: [1] | [2] | [3] | [4] | [5] | [6] | [7] | [8] | [10] | [11] | [20] | [12] | [13] | [14] | [15] | [16]

CCC[CH2][Sn]([Cl])([CH2]CCC)[CH2]CCC
inactive: [1] | [8] | [20] | [15]
active: [2] 1.74 µM and 1.23 µM | [3] 6.18 µM and 7.76 µM | [4] 2.19 µM and 692 nM | [5] 347 nM and 549 nM | [6] 618 nM and 1.23 µM | [7] 3.1 µM and 5.49 µM | [10] 7.71 µM and 6.11 µM | [11] 1.09 µM and 686 nM | [18] 487 nM and 433 nM | [12] 19.4 µM and 17.2 µM | [13] 217 nM and 386 nM | [14] 487 nM and 770 nM | [16] 0.307 µM

O=[N+]([O-])c1ccc(Nc2ccccc2)cc1
active: [5] 44 µM and 21.9 µM | [14] 48.9 µM | [16] 17.2 µM
inactive: [1] | [2] | [3] | [4] | [7] | [8] | [9] | [11] | [20] | [12] | [15]

CCCCOC(=O)COC(=O)c1ccccc1C(=O)OCCCC
inactive: [1] | [2] | [3] | [4] | [6] | [7] | [8] | [9] | [10] | [11] | [18] | [20] | [12] | [13] | [14] | [15] | [16]

O=C1C(Cl)=C(Cl)C(=O)c2ccccc21
active: [2] 15.5 µM and 4.9 µM | [4] 21.9 µM and 6.92 µM | [5] 6.19 µM and 9.77 µM | [6] 6.19 µM and 7.76 µM | [7] 4.91 µM | [9] 15.5 µM and 6.17 µM | [10] 24.4 µM | [11] 43.4 µM | [18] 12.2 µM and 19.3 µM | [12] 61.3 µM and 38.6 µM | [13] 4.34 µM | [14] 4.87 µM | [16] 1.73 µM
inactive: [1] | [15]
27.6 µM (active) and inactive: [3]

CC[n+]1c(-c2ccccc2)c2cc(N)ccc2c2ccc(N)cc21
54.2 µM (active) and inactive: [13]
active: [6] 34.5 µM | [10] 30.5 µM | [11] 24.2 µM and 13.3 µM | [18] 27.2 µM and 21.1 µM | [16] 17.1 µM
48.3 µM (active) and inactive: [14]
inactive: [1] | [2] | [3] | [4] | [7] | [8] | [9] | [19] | [20] | [12] | [15]

[Cl-].[Cl-].[Cl-].[Fe+3]
inactive: [1] | [2] | [3] | [4] | [5] | [6] | [7] | [8] | [10] | [11] | [20] | [12] | [13] | [14] | [15]

CC1=C(C(=O)Nc2ccccc2)SCCO1
active: [20] 24.7 µM and 27.3 µM
inactive: [1] | [2] | [3] | [4] | [5] | [6] | [7] | [8] | [10] | [11] | [17] | [18] | [12] | [13] | [14] | [15] | [16]

CCCCOCCOC(C)=O
inactive: [1] | [2] | [3] | [4] | [5] | [6] | [7] | [8] | [10] | [11] | [18] | [20] | [12] | [13] | [14] | [15] | [16]

OC(c1ccc(Cl)cc1)(c1cncnc1)c1ccccc1Cl (stereo unspecified)
active: [4] 39.6 µM | [5] 7.04 µM | [6] 22.3 µM
17.7 µM (active) and inactive: [2]
inactive: [1] | [3] | [8] | [9] | [10] | [20] | [12] | [13] | [14] | [15] | [16]
27.8 µM (active) and inactive: [11]

N#Cc1c(Cl)c(Cl)c(Cl)c(C#N)c1Cl
inactive: [1] | [8] | [12]
active: [2] 21.5 µM and 3.47 µM | [3] 7.76 µM | [4] 21.5 µM and 6.16 µM | [5] 2.15 µM and 1.23 µM | [6] 12.1 µM and 17.4 µM | [7] 12.1 µM and 8.71 µM | [11] 16.9 µM and 13.7 µM | [18] 6.73 µM and 15.4 µM | [13] 2.13 µM and 3.86 µM | [14] 2.39 µM and 6.86 µM | [15] 673 nM and 969 nM | [16] 0.3 µM
